This is one part of a sample in which hits are shown more often than they occur.
nsP2pro inh – blocks chikungunya virus nsP2 protease peptide cleavage. AID 1964107. Q8JUX6. FRET peptide cleavage, nsP2pro, fluorescence 1 h. Potency, µM (doses to about 24.9 µM), usual class: inhibitors. actives 1.1% (n = 31,000); note: nearly all actives have a fitted effect of over 60% in size
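Enzyme 150 nM, substrate 2.5 uM (both final); Tris-HCl 10 mM pH 8.0 + 0.01% Tween 20; cpd up to 25 uM, 7 pts; 15 min preinc., 1 h RT; fluorescence ex 525/em 598.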
nsP2 cell sec – inhibits CHIKV nsP2 protease in cells; actives 10% (n = 450); cell-based CHIKV nsP2 protease reporter assay; Potency, µM (series often up to 51.1 µM), hits mostly inhibitors; shares compounds with nsP2pro inh; note: nearly all actives have a fitted effect of over 70% in size
NSP2 full ctr – full-length CHIKV NSP2 protease inhibition, selectivity | AID 1964101 | shares compounds with nsP2pro inh | actives 39% (n = 410) | Potency, µM (doses to about 50.7 µM), actives largely listed as inhibitors | Full-length CHIKV NSP2 protease enzymatic counterscreen; note: nearly all actives have a fitted effect of over 65% in size
Furin counterscr – human furin inhibition, counterscreen for nsP2pro inhibitors | shares compounds with nsP2pro inh | Recombinant human furin enzymatic counterscreen, fluorogenic substrate | Potency, µM (series often up to 50.6 µM), most hits filed as inhibitors | actives 6% (n = 410) | AID 1964102
nsP2 NS23 pep – nsP2pro inhibition on native NS2/3 peptide substrate; Potency, µM (titrated, usually from 51 µM), actives largely listed as inhibitors; shares compounds with nsP2pro inh; actives 34% (n = 410); Purified CHIKV nsP2 protease, endogenous NS2/3 peptide cleavage; note: nearly all actives have a fitted effect of over 55% in size
Papain counter – selectivity counter-screen for CHIKV nsP2 protease inhibitors: papain | shares compounds with nsP2pro inh | purified papain protease activity, enzymatic inhibition | Potency, µM (highest dose often 51 µM), hits mostly inhibitors | actives 5% (n = 410) | AID 1964104
nsP2pro confirm – CHIKV nsP2 protease inhibition, confirmatory qHTS. shares compounds with nsP2pro inh. CHIKV nsP2 protease enzymatic activity, qHTS. Potency, µM (titrated, usually from 25.5 µM), usual class: inhibitors. actives 43% (n = 410); note: nearly all actives have a fitted effect of over 75% in size
HCV NS3 counter – inhibits HCV NS3/4A protease in an nsP2pro selectivity counterscreen. HCV NS3/4A protease biochemical counterscreen. AID 1964106. actives 20% (n = 410). shares compounds with nsP2pro inh. Potency, µM (top dose mostly 50.9 µM), usual class: inhibitors; note: nearly all actives have a fitted effect of over 55% in size
A number is an active result. Calls come from the whole dose curve.

COCc1noc(CCNc2nc(C)nc3c2cnn3C)n1 was read as nsP2pro inh inactive.
COC(=O)c1ccc2c(C(=Nc3ccc(N(C)C(=O)CN4CCN(C)CC4)cc3)c3ccccc3)c(O)[nH]c2c1 was read as nsP2pro inh inactive.
For Cc1cc(-c2noc(CNC(=O)c3cc(-c4ccco4)[nH]n3)n2)no1 the results were nsP2pro inh 5.01µM, nsP2 cell sec inconclusive, NSP2 full ctr inactive, Furin counterscr inactive, nsP2 NS23 pep inactive, Papain counter inactive, nsP2pro confirm inactive and HCV NS3 counter 10.3µM.
`CCOc1ccccc1NC(=O)N1CCCCC1CCn1cc(C(=O)NCC2CC2)nn1` (stereo not given) gave nsP2pro inh inactive.
For CC(C)c1cc(C(C)C)c(CC(=O)NS(=O)(=O)Oc2c(C(C)C)cccc2C(C)C)c(C(C)C)c1 the results were nsP2pro inh inactive.
`O=c1oc2c3c(ccc2c2ccccc12)OCN(Cc1cccc(Cl)c1)C3` gave nsP2pro inh inactive.
`C[C@@]12CCC(=O)C[C@@H]1C[C@H](OC(=O)Nc1ccccc1)CC2` gave nsP2pro inh inactive.
Screening COc1ccc(C2CC(=O)N3CN(C4CCCCC4)CSC3=C2C#N)c(OC)c1 (stereo not given) returned nsP2pro inh 8.9µM, nsP2 cell sec inactive, NSP2 full ctr 18µM, Furin counterscr inactive, nsP2 NS23 pep inconclusive, Papain counter inactive, nsP2pro confirm inconclusive and HCV NS3 counter inactive.
`CC1(C)SCCN(S(=O)(=O)c2ccc(Oc3ccncc3)cc2)[C@H]1C(=O)NO` gave nsP2pro inh inactive.
For Cn1ccc(C(=O)NCc2nnc3n2C(C(=O)NCC2CC2)CC3)n1 (stereo not given) the results were nsP2pro inh 7.9µM, nsP2 cell sec inactive, NSP2 full ctr inconclusive, Furin counterscr inactive, nsP2 NS23 pep inconclusive, Papain counter inactive, nsP2pro confirm inconclusive and HCV NS3 counter 11µM.
`CCOC(=O)c1ccc(N2CCN(c3cccc(Cl)c3)CC2)c(NC(=O)Nc2ccc(Cl)cc2)c1` gave nsP2pro inh inactive.
CC(C)n1nc(-c2ccc(NC(=O)Nc3cccc(C(F)(F)F)c3)cc2)c2c(N)ncnc21 was read as nsP2pro inh inactive.
For CCn1cc(CN2C[C@@H](CO)[C@H](NC(=O)COC)C2)c2ccccc21 the results were nsP2pro inh inactive.
O=C(Nc1ccc(Cl)cc1)N1CCC(c2ccccc2)C1 (stereo not given) was read as nsP2pro inh inactive.
CC(=O)O[C@@H]1CC[C@@]2(C)C(CC[C@]3(C)C2[C@H](O)C=C2[C@H]4[C@@H](C)[C@H](C)CC[C@]4(C)CC[C@]23C)[C@@]1(C)C(=O)O (stereo not given in full) was read as nsP2pro inh inactive.
For Cc1c(C(=O)OCC2CCCCO2)[nH]c2c1C(=O)CC(c1ccco1)C2 (stereo not given) the results were nsP2pro inh 7.9µM, nsP2 cell sec 15µM, NSP2 full ctr inactive, Furin counterscr inconclusive, nsP2 NS23 pep inactive, Papain counter inactive, nsP2pro confirm inactive and HCV NS3 counter inactive.
Screening COc1ccccc1N1CCN(CC[C@H]2CN(C(=O)NC3CCCCC3)CC[C@H]2CC(=O)O)CC1 returned nsP2pro inh inactive.
O=C(Nc1nnc(-c2ccncc2)s1)Nc1ccc(Cl)cc1F was read as nsP2pro inh inactive.
For COc1ccccc1NC(=O)C1=C(C)Nc2nc(SCc3ccccc3Cl)nn2C1c1ccncc1 (stereo not given) the results were nsP2pro inh inactive.
Screening CCc1ccc(-c2cc3n(n2)CCCN(C(=O)CCc2cc(Cl)no2)C3)cc1 returned nsP2pro inh inactive.
COC(=O)/C=C/C(=O)N(O)CCCCNCc1ccc(COC(=O)Nc2cccc3ccccc23)cc1 was read as nsP2pro inh inactive.
Screening O=C1Nc2ccccc2CN(Cc2ccccc2)C12CCNC2 (stereo not given) returned nsP2pro inh inconclusive and nsP2 cell sec inactive.
For CC(=O)OCC1=C(C(=O)O)N2C(=O)[C@@H](NC(=O)Cc3cccs3)[C@H]2SC1 the results were nsP2pro inh inactive.
For CC(=O)Oc1ccc(C2(c3ccc(OC(C)=O)cc3)Oc3ccccc3NC2=O)cc1 the results were nsP2pro inh inactive.
`C/C(=C/CO)CC[C@@H]1[C@@](C)(O)CCC2C(C)(C)CCC[C@]21C` (stereo not given in full) gave nsP2pro inh inactive.
Screening NC(=O)[C@@H](Cc1c[nH]c2ccccc12)NC(=O)C1=C[C@@H](NS(=O)(=O)c2cccs2)[C@@H](O)[C@H](O)C1 returned nsP2pro inh inactive.
`COc1ccc2nc(-c3cccc(F)c3)sc2c1` gave nsP2pro inh inactive.
`O=C(/C=C/c1ccc(O)c(O)c1)OC[C@H]1O[C@@H](OC2CCCCC2O)[C@H](O)[C@@H](O)[C@@H]1O` (stereo not given in full) gave nsP2pro inh inactive.
CCOc1cccc(C(=O)Nc2ccc(S(=O)(=O)N(Cc3ccccc3)c3ccccc3)cc2)c1 was read as nsP2pro inh inactive.
COc1ccc(C(=O)N2CCC([C@@H]3CNC[C@H]3CO)CC2)cc1 was read as nsP2pro inh inactive.
Screening C=C/C=C/CC1=C(C)[C@H](OC(=O)[C@H]2[C@H](/C=C(\C)C(=O)OC)C2(C)C)CC1=O returned nsP2pro inh inactive.
COc1cccc(-c2ccc(CN3CCCC(N[S+](=O)([O-])c4ccc(C)cc4)C3)cc2)c1 (stereo not given) was read as nsP2pro inh inactive.
For COCCCNC(=O)c1cnn(-c2ccc(F)cc2F)c1C1CCNCC1 the results were nsP2pro inh inactive, nsP2 cell sec inactive, NSP2 full ctr 16µM, Furin counterscr inactive, nsP2 NS23 pep inconclusive, Papain counter inactive, nsP2pro confirm inconclusive and HCV NS3 counter inconclusive.
C=C1OC2CC(C(=O)O)C=CC2NC1=O (stereo not given) was read as nsP2pro inh inactive.
Screening COc1ccc(C(=O)Nc2ccc(N(C)Cc3ccccc3)c(C(=O)O)c2)cc1 returned nsP2pro inh 5.01µM, nsP2 cell sec inactive, NSP2 full ctr 5.17µM, Furin counterscr inconclusive, nsP2 NS23 pep 13µM, Papain counter inactive, nsP2pro confirm 7.98µM and HCV NS3 counter 3.26µM.
O=C(O)c1ccc(O)c2ncc(N3CCCNCC3)cc12 was read as nsP2pro inh inactive.
Screening Cc1cccc(C(=O)Nc2cc3c(cc2N2CCCCC2)n(C)c(=O)n3C)c1 returned nsP2pro inh inactive.
Screening O=C1Nc2ccccc2/C1=C/c1ccc[nH]1 returned nsP2pro inh inactive.

High-throughput results: PubChem BioAssay, National Center for Advancing Translational Sciences (NCATS)
